Screens as filed in PubChem.
GLP1R ag: activates the human GLP-1 receptor | Potency, µM (top dose mostly 45.6 µM), inactives show at the highest dose activation, hits mostly activators | P43220 | HEK293 GLP-1R CRE-luciferase, luminescence, 4-6 h; cells express a hypersensitive GLP-1R form | actives 0.007% (n = 380,000); note: potency is the fitted concentration of half-maximal effect; % of control where 0% means no effect
Target sequence (P43220 whole entry, looked up): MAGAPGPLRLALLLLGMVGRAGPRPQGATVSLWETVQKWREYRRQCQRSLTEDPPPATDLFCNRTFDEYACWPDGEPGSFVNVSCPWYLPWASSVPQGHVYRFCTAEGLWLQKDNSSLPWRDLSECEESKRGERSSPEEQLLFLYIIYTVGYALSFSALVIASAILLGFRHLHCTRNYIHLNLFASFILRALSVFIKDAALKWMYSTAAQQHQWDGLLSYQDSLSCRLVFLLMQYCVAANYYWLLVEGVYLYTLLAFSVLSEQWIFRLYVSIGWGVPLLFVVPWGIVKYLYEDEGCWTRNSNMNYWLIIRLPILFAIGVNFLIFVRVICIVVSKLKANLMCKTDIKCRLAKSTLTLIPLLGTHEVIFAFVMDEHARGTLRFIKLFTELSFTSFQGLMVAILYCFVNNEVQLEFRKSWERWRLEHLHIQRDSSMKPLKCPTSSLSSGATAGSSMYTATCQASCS
TRHR agonist: activates the human TRH receptor; TRHR cells, calcium flux fluo-8, FDSS agonist mode; actives 0.18% (n = 360,000); activation, % at 2 µM; AID 493084; P34981; in the data active = activation above about 30%; note: 0% is about no effect
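Fluo-8-loaded TRHR cells; 10 s baseline, compound added, kinetic Ca2+ fluorescence read 1/s, agonist mode.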
GLP1R cytotox: cytotoxic in the GLP-1 receptor inverse agonist counter-screen; Potency, µM (highest dose often 38.3 µM), for inactives: at the top dose activity change, negative = inhibition, usual class: inhibitors; actives 0.13% (n = 410,000); HEK293 cAMP-luciferase reporter cells, luminescence, 24 h;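 note: loss of luciferase light is scored as toxicity; potency is the fitted concentration of half-maximal effect; % is set by controls: 0 for no effect and ±100 for the full control effect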
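1536-well qHTS counterscreen of the MLSMR; 200 cells/uL, 12 h pre-incubation, 23 nL cpd, 24 h at 37 deg C 5% CO2, luciferase detection reagent, 12 min RT, luminescence. Inhibition = undesired.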
PTHR1 ag: activates the human parathyroid hormone receptor PTHR1; Q03431; HEK293 GP2 PTHR1 cells, GloSensor cAMP luminescence, 1 h; AID 743266; actives 0.075% (n = 410,000); Potency, µM (top dose mostly 115 µM), for the others: at the top dose activation, actives largely listed as activators; note: potency is the fitted concentration of half-maximal effect; nearly all actives have a fitted effect of over 55% in size
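HEK-293-derived GP2 cells expressing PTHR1 and a GloSensor cAMP reporter, 3,000/well, plated overnight, given luciferin plus IBMX (each 0.5 mM as added) for 1 h at 37 °C, then compound for 1 h at 37 °C. Luminescence was read after 15 min at room temperature.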
GLP1R inv ag: GLP-1 receptor (human) inverse agonism; P43220; HEK293 GLP-1R CRE-luciferase, luminescence, 24 h; GLP-1R form is constitutively active; Potency, µM (series often up to 38.3 µM), for the others: at the top dose activity change, negative = inhibition, hits mostly inhibitors; actives 1.6% (n = 410,000); AID 624417; note: potency is the fitted concentration of half-maximal effect; % is set by controls: 0 for no effect and ±100 for the full control effect; nearly all actives have a fitted effect of over 55% in size
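Readout was luciferase luminescence, measured 12 min after detection reagent at room temperature. Beforehand, GLP-1R reporter HEK293 cells had sat 12 h, then received compounds for 24 hr at 37 deg C.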
TRHR PAM: allosterically enhances the human TRH receptor; P34981; TRHR cells, fluo-8 calcium fluorescence, EC20 TRH enhancement; enhancement, % at 2 µM; actives 0.66% (n = 360,000); in the data active = enhancement above about 30%; note: 0% is about no effect
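TRHR-expressing cells loaded with fluo-8 calcium dye were read kinetically (ex 480/em 530) during compound addition, then stimulated with an EC20 of TRH (10 nM final). Enhancement of the Gq-mediated intracellular calcium response was scored.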
Numbers without * were called inactive; i = inactive; ? = inconclusive; . = not tested or not shown; [ ] = another dose, or the depositor's remark. Only some compounds are listed: those with a hit (about 2.4% of all), similar ones and a draw of the others. Unless noted, calls come from the whole dose curve; as a rule, active = well fitted curve in the direction sought with a large enough effect; inconclusive = small, poorly fitted or top-dose-only effect, or another doubt; inactive = no such curve, though single readings can be large; an effect the other way counts as inactive or inconclusive.

SMILES | GLP1R ag | TRHR agonist | GLP1R cytotox | PTHR1 ag | GLP1R inv ag | TRHR PAM
NC(=O)c1ccc(C(=O)N/N=C/c2cccc(Oc3ccccc3)c2)cc1 | -5% | 1 | 1% | -35% | 14% | 36*
O=c1c2c3c(sc2nc2n1CCCCC2)CCCC3 | 17% | 0 | 7% | -31%[57.5 µM] | ? | 0
CCN(CC)S(=O)(=O)c1ccc2oc(C(=O)NCc3ccc(F)cc3)c(C)c2c1 | 11% | 0 | -2% | -58%[57.5 µM] | 3.5µM* | -2
COC(=O)c1cc(=O)n(CCc2ccccc2F)c(=Nc2ccc(F)c(Cl)c2)s1 | -2% | 1 | -30% | -48% | ? | -2
O=C1C(Cl)=C(NCCN2CCCCC2)C(=O)c2ccccc21 | -7% | 0 | ? | -82% | 11µM* | 0
Cc1cc(C)c2nc(N(CCCN(C)C)C(=O)c3ccc4c(c3)OCCO4)sc2c1 | 3% | 4 | ? | -66% | ? | -8
O=C(Nc1cccc(-c2ccc3nncn3n2)c1)C(F)(F)F | 9% | 0 | -4% | i | 15% | -2
O=S(=O)(NCC(c1ccco1)S(=O)(=O)c1ccccc1)c1ccccc1 (configuration not stated) | . | 0 | 6% | -15% | 8% | 6
Cc1ccccc1OCC(=O)OCC(=O)Nc1cc(S(C)(=O)=O)ccc1Cl | -3% | 0 | -1% | i | 7% | 37*
COc1cccc(NC(=O)Nc2ccncc2)c1 | 2% | 1 | 6% | i | -4% | -4
COc1ccc(NC(=O)CCOc2ccc(C)cc2)cc1S(=O)(=O)N1CCCCC1 | -4% | 0 | -27% | -93% | 7.1µM* | -1
CCCCCCCn1c(=N)n(CC(O)c2ccco2)c2ccccc21 (configuration not stated) | 4% | 1 | ? | -20% | 11µM* | 9
O=C(c1ccccc1Cl)N1CCN(Cc2ccc3c(c2)OCO3)CC1 | -2% | -1 | 7% | -24% | ? | -3
C[C@@H]1CCCCO[C@H](CN(C)C(=O)NC2CCCCC2)[C@@H](C)CN([C@H](C)CO)C(=O)c2cc(NC(=O)c3ccccc3)ccc2O1 | 27% | . | 2% | -29% | -2% | .
CCc1nn2c(=O)c(S(=O)(=O)Nc3cccc(F)c3)c(C)nc2s1 | 3% | 0 | -6% | -28% | -13% | 3
COc1cc(C(=O)N2CCC(N3CCCCCC3)CC2)cc(OC)c1OC | -13% | . | -14% | -13% | 0% | .
CCOc1ccc(/C=N/NC(=O)Cc2csc(Nc3cccc(C(F)(F)F)c3)n2)c(OCC)c1 | -5% | 1 | -21% | -1%[57.5 µM] | ? | 2
O=C(Nc1ccccc1)c1cc(C2CCCN(C(=O)CCc3ccccc3)C2)on1 (configuration not stated) | -5% | . | -3% | -57% | ? | .
COc1cc(/C=N/N2CCOCC2)ccc1OCc1ccc(Cl)cc1 | 15% | 0 | 0% | -8% | ? | 2
O=C(c1cc(-c2ccccc2)nn1-c1ccccc1)N1CCN(S(=O)(=O)c2cccc(F)c2)CC1 | 15% | 0 | 0% | i | 2% | 3
COc1cc(CN(C2CC2)S(=O)(=O)c2ccccc2Br)cc(OC)c1 | 24% | . | 8% | i | 10µM* | .
COC(=O)c1ccccc1NC(=O)Cn1ccnc1 | -6% | 0 | -7% | i | 5% | 2
CCOc1ccc(Nc2nc(NCC3CCCO3)c3ccccc3n2)cc1 (configuration not stated) | 2% | -3 | ? | -29% | 3.5µM* | -1
CCSc1ncc(Cl)c(C(=O)Nc2ccccc2)n1 | 6% | -1 | -1% | -9% | ? | 36*
CCOC(=O)C1CCN(C(=O)c2cc(S(=O)(=O)N3CCOCC3)ccc2C)CC1 | -1% | 0 | -12% | i | 15% | 31*
CN(C(=O)CSc1nc2ccccc2n1Cc1cccc(C(F)(F)F)c1)c1ccccc1 | . | 1 | -18% | -16% | 10µM* | 5
